Screens (PubChem BioAssay)
CRFR2-BP ag – CRF-BP/CRF-R2 complex agonism; HEK293 CRF-R2/CRF-BP, calcium dye fluorescence (FLIPR); percent of saturating CRF peptide response; activation, % at 13.2 µM; 350,000 tested, 0.46% active;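 active means activation of at least 50%, plus an integration ratio under a set limit after plate pattern correction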
CRFBP-R2 block – blocks CRF-induced signaling of the CRF-BP/CRF-R2 complex | HEK293 CRF-R2/CRF-BP, CRF-induced calcium fluorescence | inhibition, % at 11.8 µM | 350,000 tested, 0.59% active;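 active means inhibition of the ligand-induced calcium signal above about 50% at the single tested concentration, limit read from the data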
MEKK2 mut-MEK5 – signal of MEK5 binding to mutant human MEKK2 PB1 domain | bead flow cytometry, Alexa488-MEK5 binding to MEKK2 mutant | AID 1530 | 290,000 tested, 0.35% active | percent response, % at 10 µM; in the data active means percent response above about 24%, passing the limit was not always enough
MEKK3 PB1 HTS – raises or lowers MEK5 binding to the human MEKK3 PB1 domain | Q99759 | 290,000 tested, 1.4% active | binding response (% of control), % at 10 µM | bead-based flow cytometry, Alexa488-MEK5 binding to MEKK3; actives lie on both sides; 0 = blocked by unlabeled MEK5, 100 = vehicle;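 active means binding response more than 3 SD above or below the average of its plate-row segment, actives on both sides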;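 further: Alexa488 bead fluorescence after subtracting the streptavidin-only scavenger bead signal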
ABCB6 inh MLPCN – blocks the human ABCB6 transporter; K562-ABCB6 porphyrin accumulation, flow cytometry, 1 h; hits give low values; fluorescence ratio to DMSO, % at 10 µM; 360,000 tested, 0.19% active; Q9NP58;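 active means fluorescence ratio to DMSO below 75%, the collection mean minus 3 SD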;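 further: signal is porphyrin accumulated inside mitochondria; lower ratio means ABCB6 inhibition with less porphyrin fluorescence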
Target sequence (Q9NP58 whole entry, looked up): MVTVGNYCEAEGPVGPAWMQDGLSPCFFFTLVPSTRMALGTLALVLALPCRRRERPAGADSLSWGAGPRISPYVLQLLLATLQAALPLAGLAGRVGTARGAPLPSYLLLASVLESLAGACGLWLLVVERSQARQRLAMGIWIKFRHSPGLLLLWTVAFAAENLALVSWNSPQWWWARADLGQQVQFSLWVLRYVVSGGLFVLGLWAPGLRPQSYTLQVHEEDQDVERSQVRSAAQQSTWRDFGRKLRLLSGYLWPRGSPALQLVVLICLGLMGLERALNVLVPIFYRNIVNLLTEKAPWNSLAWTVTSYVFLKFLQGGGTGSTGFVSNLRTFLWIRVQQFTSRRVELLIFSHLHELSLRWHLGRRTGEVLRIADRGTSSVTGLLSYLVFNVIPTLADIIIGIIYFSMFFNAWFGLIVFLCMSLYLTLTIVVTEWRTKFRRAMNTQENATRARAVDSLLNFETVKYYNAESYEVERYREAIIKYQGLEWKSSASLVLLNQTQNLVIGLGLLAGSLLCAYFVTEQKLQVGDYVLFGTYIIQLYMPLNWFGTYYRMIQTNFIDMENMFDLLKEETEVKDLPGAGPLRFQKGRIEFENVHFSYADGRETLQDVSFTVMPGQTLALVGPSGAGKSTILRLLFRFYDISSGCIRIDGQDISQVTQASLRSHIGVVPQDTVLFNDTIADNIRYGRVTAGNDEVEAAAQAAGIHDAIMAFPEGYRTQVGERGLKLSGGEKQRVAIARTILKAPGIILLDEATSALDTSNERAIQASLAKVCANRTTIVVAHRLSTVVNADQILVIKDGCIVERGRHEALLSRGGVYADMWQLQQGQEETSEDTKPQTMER
MEKK2 WT-MEK5 – raises or lowers MEK5 binding to wildtype human MEKK2 PB1 domain; binding response (% of control), % at 10 µM; 290,000 tested, 1.1% active; AID 1531; bead flow cytometry, Alexa488-MEK5 binding to MEKK2 WT; actives lie on both sides; Q9Y2U5; in the data active means binding response below about 67% or above about 130%
MEKK2wt confirm – raises or lowers MEK5 binding to wildtype human MEKK2, retest; shares compounds with MEKK3 PB1 HTS; bead flow cytometry, Alexa488-MEK5 binding to MEKK2 WT; actives lie on both sides; binding response (% of control), % at 10 µM; 5,900 tested, 2.4% active; AID 1892; in the data active means binding response below about 16% or above about 210%; inactive means in between
MEKK2mut-MEK5 – signal of MEK5 binding to mutant human MEKK2, retest; bead flow cytometry, Alexa488-MEK5 binding to MEKK2 mutant; percent response, % at 10 µM; AID 1893; shares compounds with MEKK3 PB1 HTS; 5,900 tested, 2% active; in the data active means percent response mostly above about 71%, no sharp cut-off; inactive means mostly below about 38%;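 further: higher means compound restores mutant binding toward wildtype level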
MEKK3 confirm – MEKK3-MEK5 PB1 inhibition, single concentration confirmation | shares compounds with MEKK3 PB1 HTS | bead flow cytometry, Alexa488-MEK5 binding to MEKK3; hits give low values | binding response (% of control), % at 10 µM | 5,900 tested, 1.8% active | AID 1894;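 active means binding response below 72% of control, or above a set upper limit, though filed actives all read lower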
Of the large screens only hits and unclear results are named; the others gave an inactive call (follow-up assays come after a bar, where shown); [ ] = another dose, or the depositor's remark. The list is not random: actives were taken first. Their share in the collection is about 2.9%.

Cc1onc(C(=O)N2CCN(c3ccccc3F)CC2)c1-c1ccccc1Cl	MEKK3 PB1 HTS 130 | MEKK2wt confirm inactive | MEKK2mut-MEK5 inactive | MEKK3 confirm inactive
O=C(CSc1nnc(-c2ccccn2)o1)Nc1ccccc1Cl	none
CC(=O)Nc1ccc(NC(=O)C(=O)c2cn(CC(=O)N3CCCC3)c3ccccc23)cc1	none
CN(CC(=O)NCc1ccncc1)S(=O)(=O)c1ccc2ccccc2c1	MEKK3 PB1 HTS 129 | MEKK2wt confirm inactive | MEKK2mut-MEK5 inactive | MEKK3 confirm inactive
N#Cc1ccc(-c2nc3cc(Cl)ccc3c(=O)n2O)cc1	none
Cc1ccc(C(=O)N(CC(C)C)c2c(N)n(Cc3ccccc3)c(=O)[nH]c2=O)o1	none (no result: MEKK2 mut-MEK5, MEKK3 PB1 HTS, MEKK2 WT-MEK5)
CCOC(=O)c1[nH]c2ccccc2c1NC(=O)C1CCCCC1	MEKK3 PB1 HTS 76[inhibitor] | MEKK2wt confirm inactive | MEKK2mut-MEK5 inactive | MEKK3 confirm inactive
CCn1c(O)c(/C=C2\C=NN=C2c2ccccc2)sc1=S	none
CCCCC1=C([O-])C2N=CC=CC2=[N+](c2ccccn2)C1=O (stereo not drawn)	MEKK3 PB1 HTS 138 | MEKK2wt confirm inactive | MEKK2mut-MEK5 inactive | MEKK3 confirm inactive
Cc1ccc(NS(=O)(=O)c2ccc3c(c2)CC(=O)N3)cc1F	none (no result: MEKK2 mut-MEK5, MEKK3 PB1 HTS, MEKK2 WT-MEK5)
CCCCCc1cc(=O)oc2c(C(CCN3CCCCC3)c3ccc(OC)cc3)c(OC)cc(OC)c12 (stereo not drawn)	MEKK2 mut-MEK5 67, MEKK2 WT-MEK5 164 | MEKK2wt confirm 208 | MEKK2mut-MEK5 inactive | MEKK3 confirm inactive
CC(NC(=O)/C=C/c1cnc2ccccc2n1)C12CC3CC(CC(C3)C1)C2 (stereo not drawn)	MEKK3 PB1 HTS 134 | MEKK2wt confirm inactive | MEKK2mut-MEK5 inactive | MEKK3 confirm inactive
CC(C)CN1CCNC(=O)C1CC(=O)NCc1cnn(-c2cccc(F)c2)c1 (stereo not drawn)	MEKK2 WT-MEK5 138 | MEKK2wt confirm inactive | MEKK2mut-MEK5 inactive | MEKK3 confirm inactive
O=C(O)CCn1c(CO)nc2ccccc21	MEKK3 PB1 HTS 129 | MEKK2wt confirm inactive | MEKK2mut-MEK5 inactive | MEKK3 confirm inactive
CCN(CC)C(=O)CSc1nc(O)c(Cc2ccccc2)c(=O)n1-c1ccc(C)cc1	none
O=C(NNC(=S)Nc1ccc(Br)cc1)c1ccc(N2CCOCC2)c([N+](=O)[O-])c1	MEKK3 PB1 HTS 137 | MEKK2wt confirm inactive | MEKK2mut-MEK5 inactive | MEKK3 confirm inactive
O=c1c2cc(Cl)ccc2nc(-c2ccc([N+](=O)[O-])cc2)n1O	none
Cc1nn(CCC(=O)NNC(=S)Nc2ccc(F)cc2)c(C)c1Br	MEKK3 PB1 HTS 129 | MEKK2wt confirm inactive | MEKK2mut-MEK5 inactive | MEKK3 confirm inactive
CC(Sc1n[nH]c(N)n1)C(=O)Nc1cccc2ccccc12 (stereo not drawn)	none (no result: MEKK2 mut-MEK5, MEKK3 PB1 HTS, MEKK2 WT-MEK5)
Cc1cc(/C=C2/C(=N)N3C(=NC2=O)SN=C3S(C)(=O)=O)c(C)n1-c1ccccc1F	none
COC(=O)C1=C(C(=O)c2ccc(C)cc2)C(c2ccc(O)c(OC)c2)n2nnnc2N1 (stereo not drawn)	none
COc1cccc(CNc2nnnn2C)c1	none
CCOC(=O)c1[nH]c(C)c(C(=O)NCc2ccco2)c1C	none
O=c1cc(S(=O)(=O)Cc2ccccc2)[nH]c(=O)[nH]1	none (no result: MEKK2 mut-MEK5, MEKK3 PB1 HTS, MEKK2 WT-MEK5)
O=C(c1cc(Cl)ccc1Cl)N1CCOCC1	MEKK3 PB1 HTS 0.0[inhibitor], MEKK2 WT-MEK5 -4.0[inhibitor] | MEKK2wt confirm inactive | MEKK2mut-MEK5 inactive | MEKK3 confirm inactive
CCN(CC)c1ccc(/C=N/Nc2nc3ccccc3[nH]2)c(O)c1	MEKK2 mut-MEK5 31.0 | MEKK2wt confirm inactive | MEKK2mut-MEK5 inactive | MEKK3 confirm inactive
